# Experimental data taken from the supplement of paper PMC10338343.
# ± gives the standard deviation.
# System: EfPiwi piRISC loaded with L1MC piRNA (26 nt)
# Assay: pre-steady-state target cleavage rate (min^-1); auxiliary factor: 500 nM Ephydatia muelleri Gtsf1; guide: L1MC piRNA 5'p-UAACUAAAUACUAUGCAAGCUGUAGG; MIWI and MILI are mouse PIWI proteins and EfPiwi is from a freshwater sponge; tags in brackets are library labels; higher = faster piRNA-guided slicing of the target
# Method in brief: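 Active affinity-purified piRISC carrying one synthetic guide (1 nM) was mixed with a transcribed, DNA-blocked target RNA library […] in HEPES–potassium acetate buffer at 33 °C for 0–8 or 0–960 min, with or without 500 nM GTSF1 partner protein. Uncleaved targets were then sequenced and normalised to depth and to weakly complementary targets. Three trials were pooled, and k3 was capped at 0.0001 min^-1. A burst-and-steady-state fit was applied to obtain the pre-steady-state cleavage rate.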
row,Sequence,pre-steady-state target cleavage rate
1,UCCUGGAUGUCGUUGGUAAGUAUUUAGUUA,< 0.0001
2,UCCUGCUACAGCUUGCAUAGUAUUUAGUUC [g2:g25:cont:t1C],0.0645 ± 0.016
3,UCCUGGAUGUCGAACGUAUGUAUUUUAGUUA,< 0.0001
4,UCCUCCUACAGCUUGCAUAGUAUUAUGUUA,0.0049 ± 0.0026
5,UCCUGGAUGUCGAACGUAUCUAUUUAGAAA [g4:g10:cont:t1A],< 0.0001
6,UCCUGGAUGAGCAUGCAUAGUAUAUAGUUA,0.00333 ± 0.0032
7,UCCUGGAUGUCGAACGUAUCUAUGUAGUUA,< 0.0001
8,UCCUGGAUGUCGAUGCUUAGAAUUUAGUUA,< 0.0001
9,UCCUCCUACAGCAUGCUUAGUAUUUAGUUA,0.0116 ± 0.0032
10,UCCUGCUACAGGUUGCUUAGUAUUUAGUUA,0.0276 ± 0.0074
11,UCCUCCUACAGCUUCCAUAGUAUAUAGUUA,0.00246 ± 0.0022
12,UCCUGCGUACAGCUUGCAUAGUAUUUAGUUA,0.0434 ± 0.012
13,UCCUGGAUCAGCAUUGCAUAGUAUUUAGUUA,0.0605 ± 0.015
14,UCCUCGUACAGCUUGCAAAGUAUUUAGUUA,0.143 ± 0.032
15,UCCUGCUACAGUUUGCAUAGUAUUUAGUUA,0.0365 ± 0.011
16,UCCUGGAACAGCUAGCAUAGUAAUUAGUUA,0.0062 ± 0.0028
17,UCCUCCUACACCUUCCAUAGUAUUUAGUUA,0.00329 ± 0.0018
18,UCCUGGAUGUCGAACCAUAGCUAUUUAGUUA,< 0.0001
19,UCCUGCAACAGCUUGCAAAGUAUUUAGUUA,0.022 ± 0.0052
20,UCCUCCUACAGCUUGCGAUAGUAUUUAGUUA,0.00839 ± 0.0023

row,Sequence,pre-steady-state target cleavage rate
1,UCCUCCUACAGCUUGCAUAGUAUUUAGCUA,0.00335 ± 0.0016
2,UCCUCCUACAGCUUCCAUAGUAUUUAGAAA,0.00369 ± 0.0018
3,UCCUGCUACAGCUUGUCAUAGUAUUUAGUUA,0.0131 ± 0.0037
4,UCCUGCUACCGCUUGCAUAGUAUUUAGUUA,0.0156 ± 0.005
5,UCCUGCUACAGCUUCCAUAGUAUUUACAAA,0.00279 ± 0.0021
6,UCCUGGAUGUCGAACGUAUCUAGUUUAGUUA,< 0.0001
7,UCCUGGUACAGGAUGCAUAGUAUUUAGAAA,0.00448 ± 0.004
8,UCCUGGAUCAGCUUGCGAUAGUAUUUAGUUA,0.00281 ± 0.0027
9,UCCUGGUACGCUUGCAUAGUAUUUAGUUA,0.00582 ± 0.0027
10,UCCUCCUACAGCUUGCAUAGUUAAUAGUUA,0.00703 ± 0.0035
11,UCCUGGUACAGCUUGCAUAGUAUUAAGAUA,0.0058 ± 0.0028
12,UCCUGGUACAGCUUGCAUUGUAUUUUGUUA,0.00266 ± 0.0026
13,UCCUGGAUGAGGUUGCAUAGUAUUUAGAAA,0.00315 ± 0.0029
14,UCCUGGAACAGGAUGCAUAGUAUUUAGUAA,0.0055 ± 0.0028
15,UCCUGGUACAGCUUGCAUAGUAUAUUCAAA,0.00341 ± 0.0028
16,UCCUCCUACAGCUUGCAUAGUAUUUAGUUUA,0.145 ± 0.039
17,UCCUGGAUGAGUCUUGCAUAGUAUUUAGUUA,0.00527 ± 0.0024
18,UCCUCCUACAGCUUCCAUAGUAUUUAGAUA,0.00393 ± 0.0021
19,UCCUGGAUGUCGAAGCAUACUAUUUUGUUA,< 0.0001
20,UCCUGGAUGACGUUGCAUAGUAUUUAGUUA,0.00512 ± 0.0026
